Source: PubChem BioAssay
AMA1 RON2 block = inhibitors of Plasmodium falciparum AMA1-RON2 interaction; AlphaScreen AMA1-biotinylated RON2 peptide binding; Potency, µM (titrated, usually from 58.2 µM), for the others: top-dose activity change, negative = inhibition, usual class: inhibitors; 0.2% of 360,000 active; AID 720542;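 note: 0% = vehicle wells and -100% = peptide control; nearly all actives have a fitted effect of over 45% in size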
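AMA1 (3D7) with his tag at 25 nM final met compounds first, then biotinylated RON2 peptide at 25 nM; detection used donor plus acceptor beads, 10 µg/mL apiece, read by AlphaScreen after 30 min at room temperature.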
VACV Venus inh = inhibitors of vaccinia virus (Venus reporter); AID 720580; Potency, µM (top dose mostly 36.5 µM), for the others: at the top dose activity change, negative = inhibition, hits mostly inhibitors; Vaccinia virus Venus reporter expression, fluorescence; 0.46% of 330,000 active; calls by dose curve; tested in A549 cells; note: nearly all actives have a fitted effect of over 30% in size
Pf growth 48h = P. falciparum growth inhibition at 48 hours (one generation) | Potency, µM (doses to about 28.7 µM), for inactives: at the highest dose activity change, negative = inhibition, most hits filed as inhibitors | 5.9% of 310,000 active | P. falciparum luciferase growth in erythrocytes, 48 h | AID 504832
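Here the parasites carry a stable luciferase gene and grow inside erythrocytes in Albumax-based RPMI medium with compound for one erythrocytic cycle. Activity is scored as loss of luminescent signal.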
Pf growth 96h = inhibits malaria parasite growth, 96 h; P. falciparum luciferase reporter growth, 96 h; AID 504834; Potency, µM (titrated, usually from 28.7 µM), without a hit: at the top dose activity change, negative = inhibition, usual class: inhibitors; 6.9% of 320,000 active
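Plates of compound plus infected erythrocytes (2% hematocrit, 0.05% parasitemia final) incubate 96 hours, 37 C, 5% CO2. Detection reagent added; reduced luminescence from the parasites' luciferase reporter flags inhibition.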
Vaccinia mCherry = vaccinia inhibition (mCherry reporter); Potency, µM (doses to about 36.5 µM), without a hit: top-dose activity change, negative = inhibition, most hits filed as inhibitors; 0.63% of 310,000 active; Vaccinia virus mCherry reporter infection, fluorescence; calls by dose curve; tested in A549 cells; note: nearly all actives have a fitted effect of over 35% in size
Active calls of the source: *; i = inactive; ? = inconclusive; / = no result shown; [ ] = dose if it differs, or a comment. Compounds with a hit are over-represented: about 8.7% of the library has one in this group of screens. Unless noted, calls come from the whole dose curve; as a rule, active = well fitted curve in the direction sought with a large enough effect; inconclusive = small, poorly fitted or top-dose-only effect, or another doubt; inactive = no such curve, though single readings can be large; an effect the other way counts as inactive or inconclusive. Unless noted, % is set by controls: 0 for no effect and ±100 for the full control effect; potency is the fitted concentration of half-maximal effect.

SMILES	AMA1 RON2 block	VACV Venus inh	Pf growth 48h	Pf growth 96h	Vaccinia mCherry
CC(C)(C)c1ccc(NC(=O)N2CCN(c3ccc([N+](=O)[O-])cn3)CC2)cc1	6.8%	-12.5%	5.22µM*	2.33µM*	i
CCN(CC)C(=O)CSc1nnc2nnc3cc(Cl)ccc3n12	4.3%	?	4.65µM*	7.38µM*	-54.6%
CCc1cccc(CC)c1-n1nnc2c(sc3nc(C)cc(C)c32)c1=O	/	-7.3%	/	/	-12.5%
Nc1ccc(CC2=NCCN2)cc1	-12.2%	-9.4%	/	/	-9.9%
Cn1c(Cn2nnc3ccccc32)nnc1SCC(=O)N1c2ccccc2Sc2ccccc21	0.0%	-25.9%	?	10.4µM*	i
CC(=O)c1cccc(NS(=O)(=O)c2cc3c(cc2C)n(C)c(=O)c(=O)n3C)c1	/	8.5%	/	/	-4.8%
CC1(C)CC(NC(=O)C2CCC(=O)N(C3CC3)C2)CC(C)(C)C1 (stereo not given)	-2.9%	-11.1%	8.3%	8.28µM*	-19.3%
COc1ccc(N2CCN(C(=O)c3cc4c(C)nc5ccccc5c4o3)CC2)cc1	-15.4%	/	2.1%	0.828µM*	/
O=C(Nc1ccc(F)cc1F)Nc1csc2ccccc12	-13.6%	-24.5%	4.65µM*	?	?
COC(=O)c1cc(Cl)ccc1NC(=O)CSc1ncc(S(=O)(=O)c2ccc(Br)cc2)c(=O)[nH]1	/	11.2%	/	/	15.9%
COC(=O)c1ccccc1NC(=S)NC(=O)c1ccccc1C	18.3%	-5.8%	23.5%	0.0%	-4.3%
Cn1ccc2c(OCC(=O)Nc3cc(C(F)(F)F)ccc3Cl)cccc2c1=O	/	-15.3%	/	/	-19.3%
CCCCCc1c(O)nc(SCC(=O)NCC2CCCO2)[nH]c1=O (stereo not given)	-0.6%	-0.6%	3.8%	0.465µM*	i
O=C(CCc1ccc(S(=O)(=O)N2CCOCC2)cc1)Nc1cc(Cl)ccc1N1CCOCC1	-3.7%	4.1%	6.57µM*	-17.7%	/
COc1cc2c(cc1OC)CN(C1CCCN(Cc3cc(Cl)ccc3O)C1)CC2 (stereo not given)	45.4%	/	?	9.28µM*	/
O=C(Nc1sc2c(c1C(=O)NCc1ccco1)CCCC2)c1cc(=O)c2cc(Cl)ccc2o1	/	-2.5%	/	/	5.6%
COc1ccc(CCNC(=O)Cn2c(-c3ccc(F)cc3)cc(C(C)=O)c2C)cc1OC	/	1.2%	/	/	-3.3%
c1ccc(Cc2ccc(OCCCNC3CCCC3)cc2)cc1	/	/	?	-30.9%[1.15 µM]	/
CC(=O)C1=NN(c2ccccc2)C(c2cccs2)N1c1ccc(N(C)C)cc1 (stereo not given)	?	/	/	2.08µM*	/
Cc1ccc(O)c(C(=O)c2cnc3onc(-c4ccc(F)cc4)c3c2)c1	-9.2%	-15.8%	3.29µM*	2.33µM*	-19.8%
CC(=O)C1=NN(c2ccccc2)C(c2ccc3c(c2)OCO3)N1c1ccccc1 (stereo not given)	23.1%	/	?	?	/
Cc1cccc(Cn2c(=O)n(Cc3ccccc3)c(=O)c3sc4ccccc4c32)c1	/	-7.1%	/	/	-1.0%
COc1ccccc1NC(=O)CSc1nnc(NC(=O)NC2CCCCC2)s1	/	-2.2%[7.34 µM]	/	/	4.6%[7.34 µM]
CCC(C)n1cnc2c(c1=O)c1nc3ccccc3nc1n2Cc1ccc2c(c1)OCO2 (stereo not given)	/	/	3.7µM*	?	/
CC(=O)Nc1nonc1-c1nnc(SCc2ccc(F)cc2Cl)n1C	/	-6.1%	/	/	-7.5%
SMILES	AMA1 RON2 block	VACV Venus inh	Pf growth 48h	Pf growth 96h	Vaccinia mCherry
CC(C)(C)c1cccc(S(=O)(=O)N2CCN(c3nc(-c4cccs4)nc4ccccc34)CC2)c1	/	-14.3%	/	/	i
O=C(Nc1cc(C(F)(F)F)cc(C(F)(F)F)c1)Nc1cnn(-c2ccc([N+](=O)[O-])cc2)c1C(F)(F)F	-7.4%	-13.4%	1.85µM*	?	i
CCc1ccc(C(=O)c2cn(CC(=O)Nc3ccc(OC)c(OC)c3)c3ccc(C)cc3c2=O)cc1	/	-14.7%	/	/	-15.2%
CC(C)(C)N(C(=O)Cn1nnc(-c2ccc(F)cc2)n1)C(C(=O)NC1CCCC1)c1ccncc1 (stereo not given)	-3.0%	-17.2%	?	8.28µM*	i
COc1cccc(-c2nc(N3CC(C)CC(C)C3)c3ccccc3n2)c1O (stereo not given)	?	-8.4%	?	13.1µM*	-17.2%
COc1ccc(-c2csc(NC(C)c3nc4cc(Cl)c(Cl)cc4n3CCOCCO)n2)cc1 (stereo not given)	14.9%	-22.2%	/	/	?
Cc1ccc(C)n1-n1c(C)nc2sc3c(c2c1=O)CCCCC3	?	-10.9%	11.7µM*	11.7µM*	/
CCOc1ccc(OCC)c(NC(=O)c2cnn(-c3ccc(F)cc3)c2-n2cccc2)c1	/	-25.9%	/	/	-29.6%
Cc1cc(NC(=O)c2cc(C(C)C)on2)nn1Cc1ccc(Cl)cc1	9.8%	-13.8%	/	9.28µM*	i
Cc1cccc(OCc2nc(C#N)c(N3CC(C)CC(C)C3)o2)c1 (stereo not given)	?	/	/	13.1µM*	/
COCC(=O)Nc1ccc(Br)cc1C	7.2%	-13.3%	11.9%[5.75 µM]	5.86µM*	i
COC(=O)C1=C(c2ccccc2OCc2ccccc2)C[C@@H]2CC[C@H]1N2C(=O)NCc1ccc(N(C)C)cc1	?	?	6.57µM*	?	-19.0%
O=C(O)C12C3CCC(O3)C1(C(=O)O)C1CCC2O1 (stereo not given)	-2.9%	-14.6%	/	/	-15.5%
